About 83,000 compounds went through this panel and 20% of them were active in at least one assay; those are over-represented in the sample as a whole.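 For each line, cells grew in 96-well plates with the test compound present at a single concentration for 48 hours.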 Unmarked numbers belong to inactive results. Calls of active or inactive are those of the source. How the source made its calls: active means growth percent below 10; inactive means the rest.

From PubChem BioAssay (NCI) come the findings set out here.

The first assay has as its system NCI-H460 lung. Kind of assay: NCI-60 one-dose screen, 48 h (100 = growth as untreated, 0 = no growth, -100 = all killed). To be noted: 10 µM unless noted.
On to `CCCCC[C@H]1C/C=C2/C(=O)C(Cl)=C[C@@H]2C/C=C\CCCC(=O)O[C@@H](CCCCC)C/C=C2/C(=O)C(Cl)=C[C@@H]2C/C=C\CCCC(=O)O1`, for which the growth is -27.2% (active).

Consider `O=C1CNCCN1`, for which the growth is 105%.

Regarding `COc1ccc2c3c(c4ccccc4cc13)C(=O)N(CCN(C)CCN)C2=O`, the growth was -69.2% (active).

Regarding `CCN(CC)CCCCCNc1cc(OC(=O)c2ccccc2)cc2cccnc12`, the growth is 163%.

In the case of `CC(=O)OC(C)COc1ccc(-c2ccccc2)cc1` (configuration not stated), the growth is 105%.

With `COc1ccc(CCN2C(=O)C(C)(C)SC2=S)cc1OC`, the growth is 105%.

For `c1ccc2[nH]c(-c3cc(-c4ccc5c(c4)OCO5)n[nH]3)nc2c1`, the growth was 46.4%.

For the compound `Cn1cc(-c2csc(-c3cn(CCCN4CCCCC4)c4ccccc34)n2)c2cccnc21`, the growth is -58.7% (active).

For the compound `COC(=O)[C@]12CC[C@@H](C)[C@H](C)[C@@H]1C1=CC[C@@H]3[C@@]4(C)C[C@@H](O)[C@H](O)[C@@](C)(CO)C4=CC[C@@]3(C)[C@]1(C)CC2`, the growth was -63.4% (active).

With `CC1(n2nnnc2N2CCCN(c3ncccc3N)CC2)CCC1`, the growth is 99.5%.

Turning to `C=C1CC[C@@H](C(=O)OC)Cc2nc(C)ccc21`, the growth is 106%.

In the case of `Clc1cc(Cl)cc(Nc2ccc3c(OCCCN4CCOCC4)cccc3n2)c1`, the growth was 13.1%.

With `Cc1ccc(-c2ccc(/C=C(\C#N)c3nc(-c4ccco4)cs3)o2)cc1`, the growth is 99.3%.

Take `CCSc1ncnc2c1ncn2C1OC(CO)C(O)C1O` (configuration not stated): the growth was 14.9%.

Take `CCN(CC)C(=O)CCCCCn1c2ccccc2c2c3c(c4c5ccccc5[nH]c4c21)C(=O)N(O)C3=O`: the growth was 53.1%.

Take `N#C/C(=C\c1ccc(-c2ccccc2)o1)c1nc(-c2ccco2)cs1`: the growth is 85%.

`C/C(=N\Nc1cc(C)c2cc(C)ccc2n1)c1ccccn1`: the growth is -68.7% (active).

For the compound `O=C1c2ccccc2NC(c2cn(-c3ccccc3)nc2-c2cccs2)N1Cc1ccccc1` (configuration not stated), the growth is 94.5%.

On to `C[C@]12CC[C@@H]3c4ccc(O)cc4CC[C@H]3[C@@H]1C[C@H](O)[C@@H]2O`, for which the growth was 95.2%.

Regarding `CC(=O)n1c(/C(C#N)=C/c2ccc(N(C)C)cc2)cc2ccccc21`, the growth was 15%.

Consider `Fc1ccc2[nH]cc(-c3nc(-c4c[nH]c5ncccc45)cs3)c2c1`, for which the growth was 9.85% (active).

For the compound `S=c1[nH]nc2ccccn12`, the growth was 109%.

As for `N#Cc1c(-c2ccc(O)cc2)c2c(N)nn(-c3ccccc3)c2[nH]c1=O`, the growth is 110%.

Take `COc1ccc(OC)c(-c2c(C#N)c(-c3ccco3)nc3c2c(-c2ccccc2)nn3-c2ccccc2)c1`: the growth was 101%.

Another assay relates to HOP-92 NSCLC. Described as above. The settings on record: 10 µM unless noted.
Consider `Nc1nc2c3ccncc3cc(-c3cccc(Cl)c3)c2c2cnccc12`, for which the growth was 50.3%.

Take `O=C1c2cc3c(cc2-c2c1c1ccc(F)cc1c(=O)n2CCCN1CCOCC1)OCO3`: the growth is 68.4%.

As for `c1ccc(CN2C(c3ccccc3)=Nc3ccccc3C2c2c[nH]c3ccccc23)cc1` (configuration not stated), the growth was -2.7% (active).

Regarding `O=C1C(Cl)=C(Nc2ccc(S(=O)(=O)c3ccc(NC4=C(Cl)C(=O)c5ccccc5C4=O)cc3)cc2)C(=O)c2ccccc21`, the growth was -26.2% (active).

`CCc1cccc(CC)c1NC(=O)c1sc2nc3c(cc2c1N)CCCC3`: the growth is 51.2%.

Consider `COc1cc2[nH]c(C(=O)c3cc(OC)c(OC)c(OC)c3)c(N)c2cc1C#CCO`, for which the growth was 21.6%.

For the compound `Cn1cc(-c2csc(-c3cn(C(=O)OC(C)(C)C)c4ccc(Br)cc34)n2)c2cccnc21`, the growth was 98.7%.

With `Fc1cccc(-c2[nH]nc3nc(Nc4cccnc4)sc23)c1`, the growth is 86.4%.

As to `O=Cc1nc2ccccc2[nH]1`, the growth is 86.1%.

As for `N#C/C(=C\c1ccc(-c2ccc(Br)cc2)o1)c1nc(-c2ccco2)cs1`, the growth was 86.3%.

Turning to `C[C@H]1OC(=O)/C=C/[C@@H](O)[C@@H](O)CCCCCCCC[C@@H]1O`, the growth is 82.8%.

With `C=C1C(=O)O[C@H]2[C@H]1CC/C(COC(=O)NCc1cc3ccccc3[nH]1)=C\CC[C@@]1(C)O[C@@H]21`, the growth was -14.3% (active).

Take `Cc1ccc(-c2nn(Cc3cn(-c4cc(C)nc5ccccc45)nn3)c3ncnc(N)c23)cc1`: the growth is -0.284% (active).

In the case of `COc1ccc(-c2nc3ncccn3c2-c2nc3ccc(Br)cc3[nH]2)cc1`, the growth is 77.1%.

For the compound `CCCCC[C@H]1C/C=C2/C(=O)C(Cl)=C[C@@H]2C/C=C\CCCC(=O)O[C@@H](CCCCC)C/C=C2/C(=O)C(Cl)=C[C@@H]2C/C=C\CCCC(=O)O1`, the growth is -63.4% (active).

On to `O=C1CNCCN1`, for which the growth is 105%.

Regarding `COc1ccc2c3c(c4ccccc4cc13)C(=O)N(CCN(C)CCN)C2=O`, the growth was -7.66% (active).

Consider `CCN(CC)CCCCCNc1cc(OC(=O)c2ccccc2)cc2cccnc12`, for which the growth is 99.1%.

On to `CC(=O)OC(C)COc1ccc(-c2ccccc2)cc1` (configuration not stated), for which the growth is 89.9%.

For `COc1ccc(CCN2C(=O)C(C)(C)SC2=S)cc1OC`, the growth was 102%.

Turning to `c1ccc2[nH]c(-c3cc(-c4ccc5c(c4)OCO5)n[nH]3)nc2c1`, the growth is 119%.

For the compound `Cn1cc(-c2csc(-c3cn(CCCN4CCCCC4)c4ccccc34)n2)c2cccnc21`, the growth was 57.8%.

For the compound `COC(=O)[C@]12CC[C@@H](C)[C@H](C)[C@@H]1C1=CC[C@@H]3[C@@]4(C)C[C@@H](O)[C@H](O)[C@@](C)(CO)C4=CC[C@@]3(C)[C@]1(C)CC2`, the growth is -77.6% (active).

For the compound `CC1(n2nnnc2N2CCCN(c3ncccc3N)CC2)CCC1`, the growth was 95.7%.

For the compound `C=C1CC[C@@H](C(=O)OC)Cc2nc(C)ccc21`, the growth was 106%.

As to `Clc1cc(Cl)cc(Nc2ccc3c(OCCCN4CCOCC4)cccc3n2)c1`, the growth is 37.3%.

With `Cc1ccc(-c2ccc(/C=C(\C#N)c3nc(-c4ccco4)cs3)o2)cc1`, the growth is 100%.

In the case of `CCSc1ncnc2c1ncn2C1OC(CO)C(O)C1O` (configuration not stated), the growth is 33%.

For `CCN(CC)C(=O)CCCCCn1c2ccccc2c2c3c(c4c5ccccc5[nH]c4c21)C(=O)N(O)C3=O`, the growth was 78.5%.

For `N#C/C(=C\c1ccc(-c2ccccc2)o1)c1nc(-c2ccco2)cs1`, the growth is 87.4%.

Take `C/C(=N\Nc1cc(C)c2cc(C)ccc2n1)c1ccccn1`: the growth was -11% (active).

With `O=C1c2ccccc2NC(c2cn(-c3ccccc3)nc2-c2cccs2)N1Cc1ccccc1` (configuration not stated), the growth was 74.1%.

In the case of `C[C@]12CC[C@@H]3c4ccc(O)cc4CC[C@H]3[C@@H]1C[C@H](O)[C@@H]2O`, the growth was 99.2%.

Consider `CC(=O)n1c(/C(C#N)=C/c2ccc(N(C)C)cc2)cc2ccccc21`, for which the growth is 70.9%.

As to `Fc1ccc2[nH]cc(-c3nc(-c4c[nH]c5ncccc45)cs3)c2c1`, the growth was 24.3%.

As for `S=c1[nH]nc2ccccn12`, the growth is 100%.

For the compound `N#Cc1c(-c2ccc(O)cc2)c2c(N)nn(-c3ccccc3)c2[nH]c1=O`, the growth was 96.6%.

Take `COc1ccc(OC)c(-c2c(C#N)c(-c3ccco3)nc3c2c(-c2ccccc2)nn3-c2ccccc2)c1`: the growth was 78.5%.
